The record followed here is PubChem BioAssay.

Active and inactive are the calls of the source.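 Rule for the calls, unless noted: active = mean inhibition over 43.08%, the solvent-only control mean plus 3 SD; inactive = the rest.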

Broadly, the inhibition is the change of the read-out against control, counted positive when it falls.

Sequence of Nuclear receptor coactivator 3 (Homo sapiens) (Q9Y6Q9 whole entry, looked up, the tested form may be a part): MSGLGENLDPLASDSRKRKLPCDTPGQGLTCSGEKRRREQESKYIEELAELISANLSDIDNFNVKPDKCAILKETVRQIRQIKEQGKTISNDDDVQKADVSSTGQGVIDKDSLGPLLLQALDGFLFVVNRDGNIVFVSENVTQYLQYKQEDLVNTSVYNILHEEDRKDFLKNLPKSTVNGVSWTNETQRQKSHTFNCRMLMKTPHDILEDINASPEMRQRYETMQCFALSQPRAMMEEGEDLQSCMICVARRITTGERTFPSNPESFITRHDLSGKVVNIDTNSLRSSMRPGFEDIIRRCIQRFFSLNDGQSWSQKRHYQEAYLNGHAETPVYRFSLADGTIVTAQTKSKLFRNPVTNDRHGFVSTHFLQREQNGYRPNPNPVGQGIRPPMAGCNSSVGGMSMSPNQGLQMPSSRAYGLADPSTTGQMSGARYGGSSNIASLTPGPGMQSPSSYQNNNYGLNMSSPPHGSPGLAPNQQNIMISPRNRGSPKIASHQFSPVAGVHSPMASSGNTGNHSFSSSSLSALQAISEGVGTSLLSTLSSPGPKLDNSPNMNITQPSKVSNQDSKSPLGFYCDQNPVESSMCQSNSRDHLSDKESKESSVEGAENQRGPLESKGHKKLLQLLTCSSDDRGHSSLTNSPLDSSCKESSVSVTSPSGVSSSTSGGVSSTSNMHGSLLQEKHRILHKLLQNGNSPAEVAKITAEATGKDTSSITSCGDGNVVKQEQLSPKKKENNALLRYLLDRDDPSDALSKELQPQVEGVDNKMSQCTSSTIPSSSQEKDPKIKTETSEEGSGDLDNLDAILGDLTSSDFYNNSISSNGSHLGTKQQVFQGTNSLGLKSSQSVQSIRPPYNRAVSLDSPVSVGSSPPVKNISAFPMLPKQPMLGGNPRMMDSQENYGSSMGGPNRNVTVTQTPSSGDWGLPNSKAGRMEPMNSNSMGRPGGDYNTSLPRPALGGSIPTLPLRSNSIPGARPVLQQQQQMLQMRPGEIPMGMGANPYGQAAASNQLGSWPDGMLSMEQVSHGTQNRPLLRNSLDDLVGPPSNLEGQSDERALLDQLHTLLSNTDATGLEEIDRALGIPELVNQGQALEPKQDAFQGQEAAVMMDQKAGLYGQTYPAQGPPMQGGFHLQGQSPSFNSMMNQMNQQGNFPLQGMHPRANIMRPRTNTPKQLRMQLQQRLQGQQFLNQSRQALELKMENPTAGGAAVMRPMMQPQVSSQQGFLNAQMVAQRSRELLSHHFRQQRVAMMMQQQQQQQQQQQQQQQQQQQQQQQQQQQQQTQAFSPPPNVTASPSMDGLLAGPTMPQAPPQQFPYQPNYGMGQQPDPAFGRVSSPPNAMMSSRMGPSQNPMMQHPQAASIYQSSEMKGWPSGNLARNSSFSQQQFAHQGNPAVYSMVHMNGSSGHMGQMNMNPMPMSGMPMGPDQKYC

One experiment concerns the target Nuclear receptor coactivator 3 (Homo sapiens) (UniProt Q9Y6Q9). The experiment can be described thus: SRC3 coactivator transcriptional activity inhibitors, confirmation, cell-based, luminescence, quadruplicate (AID 588792).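 Note: 0% = DMSO treated cells and 100% = gossypol at 36 µM.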 The conditions noted are these: HEK293 GAL4-SRC3 luciferase reporter, at 3.6 µM, hits give high values. (In a reporter assay the amount or activity of a reporter protein is the signal.)
For the compound `CCN(CC)CCCNc1nc2ccccc2c2nc(-c3ccncc3)nn12`, the inhibition was -2.05% (inactive).

In the case of `Cc1ccc(S(=O)(=O)NCCC(=O)Nc2ccncc2)cc1C`, the inhibition is -1.9% (inactive).

`COc1ccc2nc(C)cc(Nc3ccc(N4CCN(C)CC4)cc3)c2c1`: the inhibition is 71.8% (active).

Turning to `Cc1ccc(C(=O)OCC(=O)Nc2sccc2C(N)=O)cc1NC(=O)c1ccco1`, the inhibition is 18.4% (inactive).

Regarding `C=C(C)COc1ccc(-c2[nH]ncc2-c2ccc(OC)cc2)c(O)c1`, the inhibition was 7.89% (inactive).

As to `COc1ccc(CN(Cc2cccn2C)S(=O)(=O)c2ccc(C)cc2)cc1`, the inhibition was 1.22% (inactive).

On to `Cc1ccc(CNC(=O)c2ccc3c(=O)c(O)c(-c4ccc(C)cc4)[nH]c3c2)cc1`, for which the inhibition was 28.5% (inactive).

As to `CCOC1=C2CN(S(=O)(=O)c3ccc(C)cc3)[C@H](c3ccc(CC)cc3)C[C@@H]2N(S(=O)(=O)c2ccc(C)cc2)[C@H](c2ccccc2)C1`, the inhibition was 10.9% (inactive).

In the case of `COc1cccc(CNCCO)c1OCc1ccccc1`, the inhibition is -2.38% (inactive).

`CCOCc1c(C(=O)NC2=Nc3ccccc3NC(CC)=C2C(=O)OCC)oc2ccccc12`: the inhibition is 1.38% (inactive).

Turning to `CCN(CC)S(=O)(=O)c1cccc(NC(=O)C2SC(=Nc3ccc(C)cc3C)C(C(=O)NC(C)COC)=C2N)c1` (stereo not given), the inhibition is 6.35% (inactive).

As to `CC(=O)Nc1ccc(S(=O)(=O)Oc2ccccc2N2CCCCC2)cc1`, the inhibition was -3.48% (inactive).

In the case of `CN1/C(=C\C(=O)C[n+]2cccc(Br)c2)C(C)(C)c2ccccc21`, the inhibition is 25.3% (inactive).

For `Cc1ccc(/C=C/C(O)=C2/C(=O)N(C)C3(C)CC2c2ccccc2O3)cc1` (stereo not given), the inhibition is 20.3% (inactive).

`O=c1[nH]oc2cc(Cl)ccc12`: the inhibition was 3.14% (inactive).

As to `CC(C)C(C)NC(=O)CSc1ccc(S(=O)(=O)N2CCOCC2)cn1` (stereo not given), the inhibition was -6.95% (inactive).

Turning to `Cc1cc(Br)ccc1NC(=O)c1cnc(N2CCN(c3ccccn3)CC2)c2ccccc12`, the inhibition was 15.6% (inactive).

For the compound `Cc1ccc(NC2=C/C(=N/S(=O)(=O)c3cccs3)c3ccccc3C2=O)cc1`, the inhibition was 85% (active).

For `COc1ccc(C2OC(=O)CC2C(=O)NCc2ccc(F)cc2)cc1OC` (stereo not given), the inhibition was -5.31% (inactive).

As to `CC(=O)Nc1ccc(C(=O)N/N=C/c2cc(Br)cc(Br)c2O)cc1`, the inhibition is 6.09% (inactive).

`COc1ccc2c(O)c(-c3c(C)cc(C)cc3C)c(=O)[nH]c2c1`: the inhibition is -14.3% (inactive).

With `COc1ccc2c(c1)CCc1cnc(N)nc1-2`, the inhibition was 20% (inactive).

Take `O=C(N/N=C\c1c(O)ccc2ccccc12)c1ccc(Cn2cccn2)o1`: the inhibition is 49.1% (active).

With `NC(=S)NNc1ccc(Cl)c(Cl)c1`, the inhibition is 12.7% (inactive).

Consider `CCN(CC)S(=O)(=O)c1cc(NC(=O)C(C)OC(=O)c2[nH]c(C)c(C(C)=O)c2C)ccc1C` (stereo not given), for which the inhibition is 16% (inactive).

In the case of `C/C(=N\NC(=O)C1COc2ccccc2O1)c1ccccn1` (stereo not given), the inhibition was -12.8% (inactive).

For `NC(=O)c1sc2nc3c(c(-c4ccco4)c2c1N)CCCC3`, the inhibition is 59.8% (active).

As for `COc1ccc2nc(C(F)(F)Cl)c(C#N)c(N)c2c1`, the inhibition is 24% (inactive).

Turning to `Cc1cccc(C)c1NC(=O)c1ccc(-c2ccc(Cl)cc2Cl)o1`, the inhibition was 28.4% (inactive).

For the compound `COc1ccccc1OCC(=O)NNC(=O)C1CCN(c2ncnc3sc(C)c(C)c23)CC1`, the inhibition is 3.67% (inactive).

On to `O=C(Nc1cccc(S(=O)(=O)N2CCCCC2)c1)c1ccc(S(=O)(=O)C(F)F)cc1`, for which the inhibition was 3.35% (inactive).

With `O=[N+]([O-])c1ccc(S(=O)(=O)CC2CSc3nc4ccccc4n32)cc1` (stereo not given), the inhibition is 15.6% (inactive).

With `Cc1nc2cc(F)ccc2n1C1CCN(S(=O)(=O)c2ccccc2)CC1`, the inhibition was 14.1% (inactive).

As for `COc1ccccc1N1CCN(C(=O)C2CCCN(S(=O)(=O)c3ccc4c(c3)CCCN4C(C)=O)C2)CC1` (stereo not given), the inhibition is -12.2% (inactive).

`Cc1cc(=O)oc2cc(NC(=O)COc3cccc(C(F)(F)F)c3)ccc12`: the inhibition was 7.34% (inactive).

Consider `O=C(Cc1ccccc1)Nc1cc(Cl)ccc1Sc1ccccc1`, for which the inhibition is 2.36% (inactive).

Regarding `CCN(C(=O)COC(=O)c1ccccc1Cc1ccccc1)c1c(N)n(Cc2ccccc2)c(=O)[nH]c1=O`, the inhibition is 6.67% (inactive).

With `O=C(NN=Cc1ccccc1O)c1cccc([N+](=O)[O-])c1`, the inhibition was 52.8% (active).

For `CC(=O)Nc1ccc(NC(=O)c2ccc(N(Cc3ccccc3C)S(C)(=O)=O)cc2)cc1`, the inhibition is -0.29% (inactive).

As for `CCCN1C(=O)c2ccccc2NC1c1ccc(Cl)c(Cl)c1` (stereo not given), the inhibition is 17.8% (inactive).

The test system of the next experiment is transactivating tegument protein VP16 (Human herpesvirus 1), Gal4-VP16 luciferase reporter. The experiment can be described thus: VP16 transactivation inhibitors, counter-screen for SRC3 inhibitor project, cell-based, luminescence, high throughput (AID 588794; in the data active = inhibition above about 30%). The conditions noted are these: mammalian cells, VP16-driven luciferase reporter luminescence; at 3.6 µM; hits give high values. For orientation: The purpose of a counterscreen is to sort out artefacts and off-target activity.
With `CCN(CC)CCCNc1nc2ccccc2c2nc(-c3ccncc3)nn12`, the inhibition is 41.3% (active).

Turning to `Cc1ccc(S(=O)(=O)NCCC(=O)Nc2ccncc2)cc1C`, the inhibition is -0.54% (inactive).

Consider `COc1ccc2nc(C)cc(Nc3ccc(N4CCN(C)CC4)cc3)c2c1`, for which the inhibition was 35.3% (active).

For the compound `Cc1ccc(C(=O)OCC(=O)Nc2sccc2C(N)=O)cc1NC(=O)c1ccco1`, the inhibition is 11.5% (inactive).

As for `C=C(C)COc1ccc(-c2[nH]ncc2-c2ccc(OC)cc2)c(O)c1`, the inhibition is 14.5% (inactive).

For the compound `COc1ccc(CN(Cc2cccn2C)S(=O)(=O)c2ccc(C)cc2)cc1`, the inhibition was -4.15% (inactive).

For the compound `Cc1ccc(CNC(=O)c2ccc3c(=O)c(O)c(-c4ccc(C)cc4)[nH]c3c2)cc1`, the inhibition was 8.89% (inactive).

For `CCOC1=C2CN(S(=O)(=O)c3ccc(C)cc3)[C@H](c3ccc(CC)cc3)C[C@@H]2N(S(=O)(=O)c2ccc(C)cc2)[C@H](c2ccccc2)C1`, the inhibition is 35.4% (active).

In the case of `COc1cccc(CNCCO)c1OCc1ccccc1`, the inhibition was 8.14% (inactive).

As for `CCOCc1c(C(=O)NC2=Nc3ccccc3NC(CC)=C2C(=O)OCC)oc2ccccc12`, the inhibition was -11.3% (inactive).

With `CCN(CC)S(=O)(=O)c1cccc(NC(=O)C2SC(=Nc3ccc(C)cc3C)C(C(=O)NC(C)COC)=C2N)c1` (stereo not given), the inhibition is 5.31% (inactive).

With `CC(=O)Nc1ccc(S(=O)(=O)Oc2ccccc2N2CCCCC2)cc1`, the inhibition was 0.67% (inactive).

For `CN1/C(=C\C(=O)C[n+]2cccc(Br)c2)C(C)(C)c2ccccc21`, the inhibition was 21.2% (inactive).

Consider `Cc1ccc(/C=C/C(O)=C2/C(=O)N(C)C3(C)CC2c2ccccc2O3)cc1` (stereo not given), for which the inhibition is 30.3% (active).

`O=c1[nH]oc2cc(Cl)ccc12`: the inhibition is -1.43% (inactive).

As to `CC(C)C(C)NC(=O)CSc1ccc(S(=O)(=O)N2CCOCC2)cn1` (stereo not given), the inhibition was 8.39% (inactive).

As to `Cc1cc(Br)ccc1NC(=O)c1cnc(N2CCN(c3ccccn3)CC2)c2ccccc12`, the inhibition was 15.2% (inactive).

Consider `Cc1ccc(NC2=C/C(=N/S(=O)(=O)c3cccs3)c3ccccc3C2=O)cc1`, for which the inhibition was 82% (active).

Regarding `COc1ccc(C2OC(=O)CC2C(=O)NCc2ccc(F)cc2)cc1OC` (stereo not given), the inhibition is -5.19% (inactive).

For the compound `CC(=O)Nc1ccc(C(=O)N/N=C/c2cc(Br)cc(Br)c2O)cc1`, the inhibition was 11.2% (inactive).

Consider `COc1ccc2c(O)c(-c3c(C)cc(C)cc3C)c(=O)[nH]c2c1`, for which the inhibition was -6.8% (inactive).

As to `COc1ccc2c(c1)CCc1cnc(N)nc1-2`, the inhibition was 10.4% (inactive).

Regarding `O=C(N/N=C\c1c(O)ccc2ccccc12)c1ccc(Cn2cccn2)o1`, the inhibition is 39.5% (active).

For the compound `NC(=S)NNc1ccc(Cl)c(Cl)c1`, the inhibition was -0.23% (inactive).

Take `CCN(CC)S(=O)(=O)c1cc(NC(=O)C(C)OC(=O)c2[nH]c(C)c(C(C)=O)c2C)ccc1C` (stereo not given): the inhibition was 8.36% (inactive).

In the case of `C/C(=N\NC(=O)C1COc2ccccc2O1)c1ccccn1` (stereo not given), the inhibition is 19.6% (inactive).

As for `NC(=O)c1sc2nc3c(c(-c4ccco4)c2c1N)CCCC3`, the inhibition was 32.4% (active).

`COc1ccc2nc(C(F)(F)Cl)c(C#N)c(N)c2c1`: the inhibition was -0.89% (inactive).

For the compound `Cc1cccc(C)c1NC(=O)c1ccc(-c2ccc(Cl)cc2Cl)o1`, the inhibition is 23% (inactive).

In the case of `COc1ccccc1OCC(=O)NNC(=O)C1CCN(c2ncnc3sc(C)c(C)c23)CC1`, the inhibition is 0.76% (inactive).

As to `O=C(Nc1cccc(S(=O)(=O)N2CCCCC2)c1)c1ccc(S(=O)(=O)C(F)F)cc1`, the inhibition is 14.9% (inactive).

For the compound `O=[N+]([O-])c1ccc(S(=O)(=O)CC2CSc3nc4ccccc4n32)cc1` (stereo not given), the inhibition was 18.6% (inactive).

With `Cc1nc2cc(F)ccc2n1C1CCN(S(=O)(=O)c2ccccc2)CC1`, the inhibition was 15.3% (inactive).

Take `COc1ccccc1N1CCN(C(=O)C2CCCN(S(=O)(=O)c3ccc4c(c3)CCCN4C(C)=O)C2)CC1` (stereo not given): the inhibition is 8.25% (inactive).

For the compound `Cc1cc(=O)oc2cc(NC(=O)COc3cccc(C(F)(F)F)c3)ccc12`, the inhibition is -7.4% (inactive).

With `O=C(Cc1ccccc1)Nc1cc(Cl)ccc1Sc1ccccc1`, the inhibition was 5.41% (inactive).

Turning to `CCN(C(=O)COC(=O)c1ccccc1Cc1ccccc1)c1c(N)n(Cc2ccccc2)c(=O)[nH]c1=O`, the inhibition was 13.9% (inactive).

For `O=C(NN=Cc1ccccc1O)c1cccc([N+](=O)[O-])c1`, the inhibition is 51.8% (active).

Take `CC(=O)Nc1ccc(NC(=O)c2ccc(N(Cc3ccccc3C)S(C)(=O)=O)cc2)cc1`: the inhibition was -7.31% (inactive).

Consider `CCCN1C(=O)c2ccccc2NC1c1ccc(Cl)c(Cl)c1` (stereo not given), for which the inhibition was 22.1% (inactive).
